# Assay results as given in PubChem BioAssay (NCATS).
# Inconclusive results are not listed. Activity calls are given as the source filed them. The call rests on the fitted dose curve; in most records, active means well fitted inhibition curve with a large enough effect; inconclusive means small, poorly fitted or top-dose-only effect; inactive means no such curve, though single readings can be large or run the other way.
# Experiment: BET inhibitor-based combinations targeting novel dependencies in MECOM-rearranged (r) AML: MV-4-11 cell line (AID 2202233); further: nearly all actives have a fitted effect of over 45% in size
# Details: MV-4-11 AML viability, CellTiter-Glo luminescence, 48 h; series mostly up to 46 µM
# Procedure, shortened: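 Seeding density was 500 cells/well, and drug exposure lasted 48 hr under standard culture conditions. Read-out used CellTiter-Glo reagent with a 15 min room-temperature incubation before luminescence measurement; AUC and Z-AUC summarize the normalized responses.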
# Potency means the concentration at half of the fitted maximal effect.
row,SMILES,Potency
1,CN(C)NC(=O)CCC(=O)O,inactive
2,CCCCCCC(C)(C)c1cc(O)c2c(c1)OC(C)(C)C1CC=C(CO)C[C@H]21 (some centres undefined),29500 nM (active)
3,C/C(=C\c1csc(C)n1)[C@@H]1C[C@@H]2O[C@]2(C)CCC[C@H](C)[C@H](O)[C@@H](C)C(=O)C(C)(C)[C@@H](O)CC(=O)O1,9.3 nM (active)
4,CN(C)[C@@H]1C(=O)C(C(N)=O)=C(O)[C@@]2(O)C(=O)C3=C(O)c4c(O)cccc4[C@@](C)(O)[C@H]3[C@H](O)[C@@H]12,inactive
5,COC(=O)[C@]12CCC(C)(C)C[C@H]1[C@H]1C(=O)C=C3[C@@]4(C)C=C(C#N)C(=O)C(C)(C)[C@@H]4CC[C@@]3(C)[C@]1(C)CC2,417 nM (active)
6,C[C@H]1CCC/C=C/C2C[C@H](O)C[C@H]2[C@H](O)/C=C/C(=O)O1 (some centres undefined),263 nM (active)
7,COc1cc(C)[nH]c(=O)c1CNC(=O)c1c(C)n([C@H](C)C2CCN(CC(F)(F)F)CC2)c2ccccc12,inactive
8,CC(C)C[C@H](CN)CC(=O)O,inactive
9,Cc1c(N)nc([C@H](CC(N)=O)NC[C@@H](N)C(N)=O)nc1C(=O)N[C@H](C(=O)N[C@@H](C)[C@H](O)[C@@H](C)C(=O)N[C@@H](C(=O)NCCc1nc(-c2nc(C(=O)NCCC[S+](C)C)cs2)cs1)[C@@H](C)O)C(O[C@H]1O[C@H](CO)[C@H](O)[C@@H](O)[C@H]1O[C@H]1O[C@H](CO)[C@@H](O)[C@H](OC(N)=O)[C@@H]1O)c1cnc[nH]1 (some centres undefined),4560 nM (active)
10,CC(C)[C@]12O[C@H]1[C@@H]1O[C@]13[C@]1(O[C@H]1C[C@H]1C4=C(CC[C@@]13C)C(=O)OC4)[C@@H]2O,37.2 nM (active)
11,COC(=O)[C@@]12OC[C@]34[C@H]([C@@H](O)[C@@H]1O)[C@@]1(C)CC(=O)C(O)=C(C)[C@@H]1C[C@H]3OC(=O)[C@H](OC(=O)/C=C(\C)C(C)C)[C@@H]24,3 nM (active)
12,C#CCN(C)[C@H](C)Cc1ccccc1,inactive
13,C[C@]12CC[C@H](O)CC1=CC[C@@H]1[C@@H]2CC[C@]2(C)C(=O)CC[C@@H]12,inactive
14,COc1cc2c(cc1F)C(c1ccccc1Cl)=Nc1c(n[nH]c1C)N2,1860 nM (active)
